# Laboratory results taken from PubChem BioAssay (NCATS).
# “And” between values parts separate entries of the source, which are not always exact repeats. Equal values may be shown once. Results filed as inconclusive are left out. Where a call stands in place of a potency, no number is given. The source made the active and inactive calls. Unless noted, calls come from the whole dose curve.
# Tests used:
# [1] = molecular target: Cytochrome P450 2C9 (Homo sapiens) (UniProt P11712); experiment: qHTS Assay for Inhibitors and Substrates of Cytochrome P450 2C9 (AID 883; active = well fitted curve in the direction sought with a large enough effect; an effect the other way counts as inactive or inconclusive; note: potency is the fitted concentration of half-maximal effect; nearly all actives have a fitted effect of over 60% in size)
# Summary of the method: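 Human CYP2C9 (10nM) with Luciferin-H at 100uM (its KM) in 25mM KPO4; compound preincubated 10 min at 37C, then NADPH regeneration for 60 min at 37C. Luciferin read by luminescence after detection reagent; normalized to 57uM sulphaphenazole as full inhibition.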
# [2] = molecular target: Cytochrome P450 3A4 (Homo sapiens) (UniProt P08684); experiment: qHTS Assay for Activators of Cytochrome P450 3A4 (AID 885; active = well fitted curve in the direction sought with a large enough effect; an effect the other way counts as inactive or inconclusive; note: nearly all actives have a fitted effect of over 65% in size)
# Summary of the method: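 Using 20nM recombinant human CYP3A4 in potassium phosphate (200mM), substrate Luciferin-PPXE at 25uM, luminescent luciferin detection followed a 60-min RT NADPH reaction; data scaled to 57 uM ketoconazole.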
# [3] = molecular target: Cytochrome P450 2D6 (Homo sapiens) (UniProt P10635); experiment: qHTS Assay for Inhibitors and Substrates of Cytochrome P450 2D6 (AID 891; active = well fitted curve in the direction sought with a large enough effect; an effect the other way counts as inactive or inconclusive; note: potency is the fitted concentration of half-maximal effect; nearly all actives have a fitted effect of over 60% in size)
# Summary of the method: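 Luminescent read-out of luciferin formed by 5 nM human CYP2D6 demethylating 30 uM Luciferin-ME EGE (Km level) over 60 min at room temperature after NADPH regeneration addition. Data normalized to full inhibition by 1.43 uM quinidine.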
# [4] = molecular target: Cytochrome P450 2C19 (Homo sapiens) (UniProt P33261); experiment: qHTS Assay for Inhibitors and Substrates of Cytochrome P450 2C19 (AID 899; active = well fitted curve in the direction sought with a large enough effect; an effect the other way counts as inactive or inconclusive; note: potency is the fitted concentration of half-maximal effect; nearly all actives have a fitted effect of over 60% in size)
# Summary of the method: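 5 nM human CYP2C19 with 10uM Luciferin-H EGE (at KM) in 50mM KPO4, compound preincubated 10 min at 37C, then NADPH regeneration for 60 min at 37C. Luciferin read by luminescence after detection reagent; normalized to 57uM ketoconazole as full inhibition.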
# [5] = qHTS for Inhibitors of the Functional Ribonucleoprotein Complex (vRNP) of Lassa (LASV) Arenavirus: LASV Primary Screen - GLuc reporter signal (AID 1347082; calls by dose curve; tested in HEK293 reporter line; note: nearly all actives have a fitted effect of over 60% in size; note: potency is the fitted concentration of half-maximal effect)
# [6] = qHTS for Inhibitors of the Functional Ribonucleoprotein Complex (vRNP) of Lassa (LASV) Arenavirus: Viability assay - alamar blue signal for LASV Primary Screen (AID 1347083; calls by dose curve; tested in HEK293 reporter line; note: nearly all actives have a fitted effect of over 80% in size; note: potency is the fitted concentration of half-maximal effect)
# [7] = qHTS for Inhibitors of the Functional Ribonucleoprotein Complex (vRNP) of Lymphocytic Choriomeningitis Arenaviruses (LCMV): Viability assay - alamar blue signal for LCMV Primary Screen (AID 1347085; calls by dose curve; tested in HEK293 reporter line; note: nearly all actives have a fitted effect of over 80% in size; note: potency is the fitted concentration of half-maximal effect)
# [8] = molecular target: Nucleoprotein (Lymphocytic choriomeningitis virus (strain Armstrong)) (UniProt P09992); experiment: qHTS for Inhibitors of the Functional Ribonucleoprotein Complex (vRNP) of Lymphocytic Choriomeningitis Arenaviruses (LCMV): LCMV Primary Screen - GLuc reporter signal (AID 1347086); note: nearly all actives have a fitted effect of over 70% in size
# [9] = Cytotoxicity counterscreen for inhibitors of SARS-CoV-2 cell entry (AID 1645845); note: nearly all actives have a fitted effect of over 50% in size
# Summary of the method: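 Counterscreen run in the same HEK293-ACE2 line as the pseudotyped-particle entry assay, without particles. Viability after 48 h at 37 C was read as ATP luminescence, scaled between cell-containing and cell-free wells.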
# [10] = Primary qHTS to identify inhibitors of SARS-CoV-2 cell entry (AID 1645846); details: activity change, negative = inhibition: at 57.1 µM (top of the series) unless noted; note: nearly all actives have a fitted effect of over 45% in size; note: potency is the fitted concentration of half-maximal effect
# Summary of the method: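 HEK293-ACE2 (Expi293F, stable hACE2), 1500 cells/well, o/n 37C; cpd 23 nL pin, 1 h; MLV-PP w/ SARS-CoV-2-S (Wuhan-Hu-1, Δ19 C-term); 48 h 37C; Bright-Glo luminescence; normalized vs S-PP and bald PP.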
# [11] = Primary qHTS for Huh7 cytotoxicity: counterscreen for inhibitors of MERS-S pseudotyped particle cell entry (AID 1479147); details: outcome: dose series up to 57.1 µM unless noted
# [12] = Primary qHTS for inhibitors of MERS-S pseudo-typed particle cell entry (AID 1479149); note: nearly all actives have a fitted effect of over 60% in size
# [13] = Primary qHTS for Vero E6 cytotoxicity: counterscreen for inhibitors of SARS-S pseudo-typed particle cell entry (AID 1479150); details: outcome: dose series up to 57.1 µM unless noted
# [14] = qHTS profiling of the MIPE4 collection as inhibitors of Plasmodium falciparum (DD2) proliferation (AID 743345; call rule not given here); details: P. falciparum Dd2 in erythrocytes, SYBR Green DNA, 72 h; at 28.5 µM (top of the series) unless noted
# Summary of the method: (§1)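 Parasite DNA was quantified by SYBR Green I fluorescence (ex 485, em 535 nm) after overnight lysis in saponin/Triton buffer at room temperature. Cultures at 0.3% parasitemia and 2.5% hematocrit were first exposed to compound for 72 h at 37 C; signals were normalised to artemisinin (0.29 uM) and vehicle wells.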
# [15] = qHTS profiling of the MIPE4 collection as inhibitors of Plasmodium falciparum (3D7) proliferation (AID 743344; call rule not given here); details: P. falciparum 3D7 in erythrocytes, SYBR Green DNA fluorescence, 72 h; at 28.5 µM (top of the series) unless noted
# Summary of the method: as §1
# [16] = molecular target: Alpha-galactosidase (Coffea arabica) (UniProt Q42656); experiment: Counterscreen for Glucocerebrosidase Inhibitors: qHTS Assay for Coffee Bean alpha-Galactosidase at pH 4.5 (AID 957; active = well fitted curve in the direction sought with a large enough effect; an effect the other way counts as inactive or inconclusive)
# Summary of the method: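 Fluorogenic qHTS at pH 4.5 (citrate buffer with Tween-20): 2 nM enzyme, 80 uM 4-MU-alpha-galactoside substrate, compound titrated 0.7 nM to 77 uM, 20 min room temperature. Glycine/NaOH stop; 4-MU read Ex 365/Em 440; Hill-equation AC50 against no-enzyme and enzyme controls.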
# [17] = molecular target: Alpha-galactosidase (Coffea arabica) (UniProt Q42656); experiment: Counterscreen for Glucocerebrosidase Inhibitors: qHTS Assay for Coffee Bean alpha-Galactosidase at pH 5.9 (AID 998; active = well fitted curve in the direction sought with a large enough effect; an effect the other way counts as inactive or inconclusive)
# Summary of the method: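 Enzyme 2 nM + cpd (0.7 nM–77 uM titration) + 4-MU-alpha-Gal 80 uM, pH 5.9 citrate/Tween-20, RT 20 min, NaOH/glycine stop pH 10, fluor 365/440. Normalized to no-enzyme and full-activity controls; Hill-fit AC50.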
# [18] = Validation screen for inhibitors of Lassa infection (AID 463096)
# [19] = Inducers of the Endoplasmic Reticulum Stress Response (ERSR) in human glioma: Validation (AID 504836; active = well fitted curve in the direction sought with a large enough effect; an effect the other way counts as inactive or inconclusive)
# Summary of the method: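 Stably transfected U87-MG glioma cells carrying a GRP78-based luciferase sensor; 16 h compound incubation. Luminescence end-point read 10 min after Bright-Glo addition at room temperature.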
# Chain of Nucleoprotein (Lymphocytic choriomeningitis virus (strain Armstrong)) (P09992 whole entry, looked up): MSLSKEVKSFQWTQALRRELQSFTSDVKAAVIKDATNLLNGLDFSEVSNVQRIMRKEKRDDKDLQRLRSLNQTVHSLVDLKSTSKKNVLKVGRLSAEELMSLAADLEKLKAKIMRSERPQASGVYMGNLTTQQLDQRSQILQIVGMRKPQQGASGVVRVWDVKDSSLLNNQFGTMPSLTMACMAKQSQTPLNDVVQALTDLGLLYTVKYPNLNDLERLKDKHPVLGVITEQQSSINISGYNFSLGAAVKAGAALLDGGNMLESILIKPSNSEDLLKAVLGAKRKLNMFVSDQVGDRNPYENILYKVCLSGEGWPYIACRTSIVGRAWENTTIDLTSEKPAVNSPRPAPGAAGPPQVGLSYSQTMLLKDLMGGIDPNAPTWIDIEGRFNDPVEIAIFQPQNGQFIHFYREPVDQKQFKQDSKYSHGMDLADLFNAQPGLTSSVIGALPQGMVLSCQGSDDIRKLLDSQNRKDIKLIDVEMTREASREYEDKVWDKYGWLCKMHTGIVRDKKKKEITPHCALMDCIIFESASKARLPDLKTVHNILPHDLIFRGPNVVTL
# Chain of Alpha-galactosidase (Coffea arabica) (Q42656 whole entry, looked up): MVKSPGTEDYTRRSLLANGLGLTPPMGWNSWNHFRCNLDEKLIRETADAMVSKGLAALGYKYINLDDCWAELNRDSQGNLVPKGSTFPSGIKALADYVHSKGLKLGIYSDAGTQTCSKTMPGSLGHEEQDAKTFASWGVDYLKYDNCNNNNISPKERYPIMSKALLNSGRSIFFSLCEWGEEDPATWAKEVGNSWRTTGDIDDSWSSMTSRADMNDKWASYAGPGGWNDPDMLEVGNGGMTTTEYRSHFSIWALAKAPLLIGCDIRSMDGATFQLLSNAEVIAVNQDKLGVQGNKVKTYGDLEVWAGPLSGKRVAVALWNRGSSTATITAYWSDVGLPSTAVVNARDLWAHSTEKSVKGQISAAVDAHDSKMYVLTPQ
# Chain of Cytochrome P450 2C19 (Homo sapiens) (P33261 whole entry, looked up): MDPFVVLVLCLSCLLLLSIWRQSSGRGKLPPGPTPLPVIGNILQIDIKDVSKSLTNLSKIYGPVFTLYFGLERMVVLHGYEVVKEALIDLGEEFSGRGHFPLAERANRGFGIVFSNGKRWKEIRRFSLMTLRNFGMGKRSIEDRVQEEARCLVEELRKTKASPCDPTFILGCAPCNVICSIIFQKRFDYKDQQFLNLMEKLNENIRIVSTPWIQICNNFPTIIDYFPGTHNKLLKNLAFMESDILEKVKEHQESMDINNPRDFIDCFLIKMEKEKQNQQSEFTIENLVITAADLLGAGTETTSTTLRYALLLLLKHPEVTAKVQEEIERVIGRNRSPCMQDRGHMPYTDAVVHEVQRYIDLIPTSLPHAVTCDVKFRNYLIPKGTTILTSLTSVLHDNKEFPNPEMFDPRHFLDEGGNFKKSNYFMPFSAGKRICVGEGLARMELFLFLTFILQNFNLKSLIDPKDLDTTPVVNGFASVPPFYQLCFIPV
# Chain of Cytochrome P450 3A4 (Homo sapiens) (P08684 whole entry, looked up): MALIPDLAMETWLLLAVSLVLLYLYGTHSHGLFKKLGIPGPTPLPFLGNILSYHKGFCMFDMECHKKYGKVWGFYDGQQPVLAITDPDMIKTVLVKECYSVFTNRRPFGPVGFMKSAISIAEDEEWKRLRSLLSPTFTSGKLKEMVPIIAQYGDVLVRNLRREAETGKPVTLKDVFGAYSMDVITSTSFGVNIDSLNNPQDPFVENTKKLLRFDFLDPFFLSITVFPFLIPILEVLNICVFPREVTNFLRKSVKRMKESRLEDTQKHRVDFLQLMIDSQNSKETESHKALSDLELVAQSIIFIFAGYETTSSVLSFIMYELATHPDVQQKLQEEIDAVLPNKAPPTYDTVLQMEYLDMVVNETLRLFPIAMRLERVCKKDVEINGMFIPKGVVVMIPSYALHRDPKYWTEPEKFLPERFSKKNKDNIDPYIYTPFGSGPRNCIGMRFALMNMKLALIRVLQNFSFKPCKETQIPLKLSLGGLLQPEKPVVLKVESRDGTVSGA
# Chain of Cytochrome P450 2C9 (Homo sapiens) (P11712 whole entry, looked up): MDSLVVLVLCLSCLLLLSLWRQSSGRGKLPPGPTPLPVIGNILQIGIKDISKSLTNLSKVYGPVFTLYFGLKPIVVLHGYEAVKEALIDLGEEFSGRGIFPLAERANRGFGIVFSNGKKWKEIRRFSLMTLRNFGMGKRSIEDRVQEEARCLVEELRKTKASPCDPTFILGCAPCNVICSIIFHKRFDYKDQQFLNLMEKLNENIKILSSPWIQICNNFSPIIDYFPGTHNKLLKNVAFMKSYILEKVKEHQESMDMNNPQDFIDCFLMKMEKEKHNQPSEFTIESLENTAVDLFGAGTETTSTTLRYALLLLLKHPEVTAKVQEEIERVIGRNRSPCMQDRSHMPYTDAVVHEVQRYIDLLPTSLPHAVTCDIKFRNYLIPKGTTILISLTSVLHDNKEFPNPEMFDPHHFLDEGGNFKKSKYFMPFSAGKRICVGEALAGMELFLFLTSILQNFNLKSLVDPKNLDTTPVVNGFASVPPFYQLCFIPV
# Chain of Cytochrome P450 2D6 (Homo sapiens) (P10635 whole entry, looked up): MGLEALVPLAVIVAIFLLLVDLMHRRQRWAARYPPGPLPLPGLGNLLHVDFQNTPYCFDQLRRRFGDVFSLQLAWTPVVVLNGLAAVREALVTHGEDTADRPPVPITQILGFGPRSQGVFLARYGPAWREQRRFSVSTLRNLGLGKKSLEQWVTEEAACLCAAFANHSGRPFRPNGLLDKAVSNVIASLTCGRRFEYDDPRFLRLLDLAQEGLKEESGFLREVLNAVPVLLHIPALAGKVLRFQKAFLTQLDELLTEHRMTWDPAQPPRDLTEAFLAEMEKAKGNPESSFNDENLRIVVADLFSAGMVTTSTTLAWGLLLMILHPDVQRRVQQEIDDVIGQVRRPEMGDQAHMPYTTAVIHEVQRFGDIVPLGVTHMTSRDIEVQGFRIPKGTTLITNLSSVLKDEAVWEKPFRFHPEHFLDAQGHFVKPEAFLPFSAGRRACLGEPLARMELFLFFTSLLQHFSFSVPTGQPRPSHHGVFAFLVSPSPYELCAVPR
compound,measurement,setting,value
COc1c2ccoc2cc2oc(=O)ccc12,Potency,[1],5.01 µM (active)
same,Potency,[2],inactive
same,Potency,[3],2 µM (active)
same,Potency,[4],3.16 µM (active)
same,Potency,[5],inactive
same,Potency,[6],inactive
same,Potency,[7],inactive
same,Potency,[8],inactive
N#Cc1cc(NC(=O)Nc2nnc(-c3ccncc3)s2)ccc1-c1cn[nH]c1,Potency,[5],inactive
same,Potency,[6],inactive
same,Potency,[7],6.85 µM (active)
same,Potency,[9],inactive
same,Potency,[10],inactive
CS(=O)(=O)c1ccc(C2=C(c3ccccc3)C(=O)OC2)cc1,Potency,[5],inactive
same,Potency,[6],inactive
same,Potency,[7],27.3 µM (active)
same,outcome,[11],inactive
same,Potency,[12],inactive
same,outcome,[13],inactive
same,Potency,[9],inactive
same,"activity change, negative = inhibition",[10],-28.2% and -25.4%
CN(N=O)C(=O)N[C@H]1C(O)OC(CO)[C@@H](O)[C@H]1O (some centres not stated),Potency,[4],7.94 µM (active)
same,Potency,[5],inactive
same,Potency,[6],inactive
same,Potency,[7],inactive
same,Potency,[8],inactive
Cc1cccc2c1CC[C@H](CN1CCC(c3c(Cl)cccc3Cl)CC1)C[C@@H]2O,"parasite growth remaining, % of DMSO control (lower = more inhibition)",[14],25.2%
same,Potency,[5],inactive
same,Potency,[6],inactive
same,Potency,[7],inactive
same,Potency,[8],inactive
CC1=C(C(=O)Nc2cc3cn[nH]c3cc2F)C(c2ccc(Cl)cc2F)N=C(c2ccnc(Cl)c2)N1 (configuration not stated),Potency,[5],inactive
same,Potency,[6],inactive
same,Potency,[7],inactive
same,Potency,[9],inactive
CNC1[C@H](O)C(O[C@@H]2C(O)C(O[C@H]3O[C@H]([C@@H](C)NC)CC[C@H]3N)[C@@H](N)C[C@H]2N)OC[C@]1(C)O (some centres not stated),"parasite growth, % of DMSO control",[15],93.1%
same,"parasite growth remaining, % of DMSO control (lower = more inhibition)",[14],103%
same,Potency,[5],inactive
same,Potency,[6],inactive
same,Potency,[7],inactive
same,Potency,[8],inactive
CCOC(=O)C1=C(C)NC2=C(C(=O)CC(C)(C)C2)C1c1ccc(-c2ccccc2)cc1 (configuration not stated),Potency,[5],inactive
same,Potency,[6],inactive
same,Potency,[7],inactive
same,Potency,[9],inactive
CCS(=O)(=O)Nc1ccc2[nH]c(O)c(C(=Nc3ccc(CN4CCCCC4)cc3)c3ccccc3)c2c1,Potency,[5],9.68 µM (active)
same,Potency,[6],2.17 µM (active)
same,Potency,[7],0.968 µM (active)
same,Potency,[10],2.82 µM (active)
Cc1cc(NC(=O)Nc2ccc3c(ccn3C)c2)sn1,outcome,[16],inactive
same,outcome,[17],inactive
same,Potency,[5],inactive
same,Potency,[6],inactive
same,Potency,[7],inactive
same,Potency,[8],inactive
CC(C)n1nc(-c2ccc3oc(N)nc3c2)c2c(N)ncnc21,Potency,[5],0.0024 µM (active)
same,Potency,[6],0.0019 µM (active)
same,Potency,[7],0.0031 µM (active)
same,"activity change, negative = inhibition",[10],-61%
Clc1nccc2c1ccc1ccccc12,outcome,[16],inactive
same,outcome,[17],inactive
same,Potency,[18],inactive
same,outcome,[19],inactive
same,Potency,[5],inactive
same,Potency,[6],inactive
same,Potency,[7],inactive
CN(C)CCCC1(c2ccc(F)cc2)OCc2cc(C#N)ccc21 (configuration not stated),Potency,[18],inactive
same,outcome,[19],inactive
same,Potency,[5],inactive
same,Potency,[6],inactive
same,Potency,[7],inactive
same,outcome,[11],inactive
same,outcome,[13],inactive
CN(C)S(=O)(=O)c1ccc2c(c1)C(=Cc1cc3c([nH]1)CCCC3)C(=O)N2,Potency,[5],inactive
same,Potency,[6],10.9 µM (active)
same,Potency,[7],2.73 µM (active)
same,Potency,[9],inactive
